# Reference: PubChem BioAssay (Tox21)
# Several values for one entry are separate records, joined by “and”; a condition that tells them apart may be missing. Equal values may be shown once. Results filed as inconclusive are left out. A call without a number means that no potency is given here. The source holds several records for some structures; these can differ, active in one and inactive in another. Activity calls are given as the source filed them. Unless noted, calls follow the shape of the full dose curve.
# Assays:
# [1] = qHTS assay to identify small molecule agonists of the vitamin D receptor (VDR) signaling pathway - cell viability counter screen (AID 743224; active = well fitted curve in the direction sought with a large enough effect in the repeat runs; an effect the other way counts as inactive or inconclusive; also: nearly all actives have a fitted effect of over 50% in size; also: potency is read from the fitted curve at half-maximal effect)
# Outline: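 Luminescence from CellTiter-Glo, read after 30 min at room temperature, reports viability of VDR-bla cells treated with compounds for 16 h at 37C in the wells used for the beta-lactamase FRET read.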
# [2] = qHTS assay to identify small molecule antagonists of the vitamin D receptor (VDR) signaling pathway - cell viability counter screen (AID 743225; active = well fitted curve in the direction sought with a large enough effect in the repeat runs; an effect the other way counts as inactive or inconclusive; also: nearly all actives have a fitted effect of over 50% in size; also: potency is read from the fitted curve at half-maximal effect)
# Outline: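 In this counter screen, VDR-bla HEK 293T cells receive test compound plus 3 nM final calcitriol for 16 h at 37C. Room-temperature steps of 2 h with the beta-lactamase substrate, then 30 min with CellTiter-Glo, precede the luminescence read.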
# [3] = qHTS assay to identify small molecule agonists of the NFkB signaling pathway - cell viability counter screen (AID 1159515); also: series mostly up to about 61 µM; nearly all actives have a fitted effect of over 55% in size
# Outline: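 Luminescence from CellTiter-Glo (30 min, room temperature) gives viability, measured in the same wells as the beta-lactamase reporter read. Cells were NFkB-bla ME-180, 2,000 per well, treated 5 hr with compounds.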
# [4] = qHTS assay to identify small molecule agonists of the endoplasmic reticulum stress response signaling pathway (AID 1159516; active = well fitted activation curve with a large enough effect in the signal ratio in the repeat runs, not every such curve was filed as active; the % refers to the signal ratio; also: potency is read from the fitted curve at half-maximal effect)
# Outline: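 Read-out is beta-lactamase cleavage of a FRET substrate (405 nm excitation; 460 and 530 nm emissions) in ESRE-bla HeLa cells after a 5 hr compound exposure at 37 C. Substrate incubation ran 2 hr at room temperature.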
# [5] = qHTS assay to identify small molecule agonists of the endoplasmic reticulum stress response signaling pathway - cell viability counter screen (AID 1159517);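 also: HeLa cells carrying an ER stress response element beta-lactamase reporter; series mostly up to about 61 µM; nearly all actives have a fitted effect of over 50% in size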
# Outline: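 CellTiter-Glo was added to wells already read for beta-lactamase FRET, and luminescence was recorded 30 min later. Cells: ESRE-bla HeLa, 1,500 per well, compound exposure 5 hr at 37 C.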
# [6] = qHTS assay to identify small molecule antagonists of the retinoid-related orphan receptor gamma (ROR-gamma) signaling pathway - cell viability counter screen (AID 1159520; active = well fitted curve in the direction sought with a large enough effect in the repeat runs; an effect the other way counts as inactive or inconclusive; also: nearly all actives have a fitted effect of over 50% in size)
# Outline: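 Tet-on ROR gamma CHO cells (1,000/well) were plated 4 hr, given compounds in DMSO for 2 hr at 37 C, then induced with 1 uM final doxycycline for 16 hr. Viability was read as ATP by CellTiter-Glo luminescence after 30 min.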
# [7] = biological target: Nuclear receptor ROR-gamma (Homo sapiens) (UniProt P51449); test: qHTS assay to identify small molecule antagonists of the retinoid-related orphan receptor gamma (ROR-gamma) signaling pathway (AID 1159521; active = well fitted curve in the direction sought with a large enough effect in the repeat runs; an effect the other way counts as inactive or inconclusive; also: nearly all actives have a fitted effect of over 50% in size; also: potency is read from the fitted curve at half-maximal effect)
# Outline: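 Screening format: cell-based luciferase reporter in CHO cells with doxycycline-inducible RORγ. Compound pre-exposure lasts 2 h, doxycycline is 1 uM final, induction runs 16 h at 37 C, and ONE-Glo luminescence is read.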
# [8] = qHTS assay to identify small molecule agonists of the AP-1 signaling pathway - cell viability counter screen (AID 1159525); also: nearly all actives have a fitted effect of over 55% in size; also: potency is read from the fitted curve at half-maximal effect
# Outline: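 ME-180 AP-1-bla, 2500 cells/well, Opti-MEM + 0.5% dialyzed FBS; overnight 37 °C; cpd 15-pt titration, 5 h 37 °C; CellTiter-Glo 30 min RT; luminescence read; normalised to TOAB and DMSO controls.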
# [9] = qHTS assay to identify small molecule agonists of the AP-1 signaling pathway (AID 1159526)
# [10] = biological target: Retinoic acid receptor RXR-alpha (Homo sapiens) (UniProt P19793); test: qHTS assay to identify small molecule agonists of the RXR signaling pathway (AID 1159527); also: nearly all actives have a fitted effect of over 35% in size; also: potency is read from the fitted curve at half-maximal effect
# Outline: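 Fluorescence ratio readout (460 vs 530 nm) from GeneBLAzer RXR-alpha HEK 293T cells after 16 hr compound treatment; cells seeded 5 hr beforehand in low-serum, charcoal-stripped medium.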
# Sequence of Retinoic acid receptor RXR-alpha (Homo sapiens) (P19793 whole entry, looked up): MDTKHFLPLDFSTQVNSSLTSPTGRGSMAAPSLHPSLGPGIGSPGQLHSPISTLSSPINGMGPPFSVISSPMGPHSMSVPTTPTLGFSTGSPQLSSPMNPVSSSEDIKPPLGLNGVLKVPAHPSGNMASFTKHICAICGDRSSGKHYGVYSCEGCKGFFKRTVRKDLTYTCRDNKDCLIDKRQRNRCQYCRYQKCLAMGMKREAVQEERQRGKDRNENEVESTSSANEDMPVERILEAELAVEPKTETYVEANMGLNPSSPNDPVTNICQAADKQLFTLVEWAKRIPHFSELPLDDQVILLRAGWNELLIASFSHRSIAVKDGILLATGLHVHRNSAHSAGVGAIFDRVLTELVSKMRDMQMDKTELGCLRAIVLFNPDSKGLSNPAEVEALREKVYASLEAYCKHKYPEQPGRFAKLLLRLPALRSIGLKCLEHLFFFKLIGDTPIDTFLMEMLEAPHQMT
Compound,Potency [1],Potency [2],Potency [3],Potency [4],Potency [5],Potency [6],Potency [7],Potency [8],activation [9],activation [10],outcome [9],Potency [10]
CCCCCCCCCCCC(=O)N(C)CC(=O)O,inactive,inactive,inactive,inactive,inactive,inactive,inactive,inactive,-13.8% [at 6.97 µM] (inactive),1.89% [at 6.98 µM] (inactive),–,–
N[C@@H](Cc1cc(I)c(Oc2ccc(O)c(I)c2)c(I)c1)C(=O)O,inactive,–,inactive,inactive,inactive,inactive,inactive,inactive,–,–,inactive,inactive
OC1CCCCC1,inactive,–,inactive,inactive,inactive,inactive,inactive,inactive,–,–,inactive,inactive
Cc1cc(C)c(O)c(C)c1,inactive,inactive,inactive,inactive,inactive,inactive,inactive,inactive,–,–,inactive,inactive
Cc1ccc(C(C)C)cc1,inactive,inactive,inactive,inactive,inactive,inactive,inactive,inactive,–,–,inactive,inactive
NC1CCCCC1N (centres undefined),inactive,inactive,inactive,inactive,inactive,inactive,inactive,inactive,–,–,inactive,inactive
COc1ccc([C@@H]2CC(=O)c3c(O)cc(O[C@@H]4O[C@H](CO[C@@H]5O[C@@H](C)[C@H](O)[C@@H](O)[C@H]5O)[C@@H](O)[C@H](O)[C@H]4O)cc3O2)cc1OC,inactive,–,inactive,inactive,inactive,inactive,inactive,inactive,–,–,inactive,inactive
O=C1CCCCCCCCCCC1,inactive,–,inactive,inactive,inactive,inactive,inactive,inactive,–,–,inactive,inactive
CC1(C)C(=O)N(Cl)C(=O)N1Cl,inactive,inactive,inactive,inactive,inactive,inactive,inactive,inactive,–,–,inactive,inactive
O=C1C(N(CO)C(=O)NCO)N(CO)C(=O)N1CO (centres undefined),inactive,inactive,inactive,inactive,inactive,inactive,inactive,inactive,–,–,inactive,inactive
CC/C=C(\C(=O)N[C@@H]1C(=O)N2C(C(=O)OCOC(=O)C(C)(C)C)=C(COC(N)=O)CS[C@H]12)c1csc(N)n1,inactive,–,inactive,inactive,inactive,inactive,inactive,inactive,–,–,inactive,inactive
O=C1O[C@H]([C@H](O)CO)C(O)=C1O,inactive,inactive,inactive,inactive,inactive,inactive,inactive,inactive,–,–,inactive,inactive
CCCOC(=O)NCCCN(C)C,inactive,inactive,inactive,inactive,inactive,inactive,inactive,inactive,–,–,inactive,21.9 µM (active) and inactive
O=c1n(CCCN2CCN(c3cccc(Cl)c3)CC2)nc2ccccn12,inactive,inactive,inactive,inactive,inactive,inactive,inactive,inactive,–,–,inactive,inactive
CC(=O)OCc1ccc2c(c1)OCO2,inactive,–,inactive,inactive,inactive,inactive,inactive,inactive,–,–,inactive,inactive
NCCNCCNCCN,inactive,inactive,inactive,inactive,inactive,inactive,inactive,inactive,–,–,inactive,inactive
O=c1c(O)c(-c2ccc(O)c(O)c2)oc2cc(O)cc(O)c12,inactive,–,inactive,inactive,inactive,inactive,inactive and 43.6 µM (active) and 54.5 µM (active),inactive,–,–,inactive,inactive
CCCCCC(C)=O,inactive,inactive,inactive,inactive,inactive,inactive,inactive,inactive,–,–,inactive,inactive
Clc1cccc(Cl)c1NC1=NCCN1,inactive,–,inactive,inactive,inactive,inactive,inactive,inactive,–,–,inactive,inactive
Cc1ncc(CO)c(CO)c1O,inactive,inactive,inactive,inactive,inactive,inactive,inactive,inactive,–,–,inactive,inactive
CC(O)CNCC(C)O (centres undefined),inactive,–,inactive,inactive,inactive,inactive,inactive,inactive,–,–,inactive,inactive
CC1(C)[C@@H](O[C@H]2O[C@H](C(=O)O)[C@@H](O)[C@H](O)[C@H]2O[C@@H]2O[C@H](C(=O)O)[C@@H](O)[C@H](O)[C@H]2O)CC[C@]2(C)[C@H]3C(=O)C=C4[C@@H]5C[C@@](C)(C(=O)O)CC[C@]5(C)CC[C@@]4(C)[C@]3(C)CC[C@@H]12,inactive,inactive,inactive,inactive,inactive,inactive,inactive,inactive,–,–,inactive,inactive
CN1CCCC1=O,inactive,inactive,inactive,inactive,inactive,inactive,inactive,inactive,–,–,inactive,inactive
CC(=O)Nc1ccc(CC(=O)O)cc1,inactive,inactive,inactive,inactive,inactive,inactive,inactive,inactive,–,–,inactive,inactive
OCC(O)CS (centres undefined),inactive,–,inactive,inactive,inactive,inactive,inactive,inactive,–,–,inactive,inactive
CC(C)=CCC/C(C)=C/C=O,inactive,–,inactive,inactive,inactive,inactive,inactive,inactive,–,–,inactive,inactive

Compound,Potency [1],Potency [2],Potency [3],Potency [4],Potency [5],Potency [6],Potency [7],Potency [8],activation [9],activation [10],outcome [9],Potency [10]
OB(O)O,inactive,inactive,inactive,inactive,inactive,inactive,inactive,inactive,–,–,inactive,15.5 µM (active)
Cc1ccc([N+](=O)[O-])cc1N,inactive,–,inactive,inactive,inactive,inactive,inactive,inactive,–,–,inactive,21.8 µM (active) and inactive
O=C(NCC1CCCCN1)c1cc(OCC(F)(F)F)ccc1OCC(F)(F)F (centres undefined),inactive,inactive,inactive,inactive,inactive,inactive,inactive,inactive,–,–,inactive,inactive
CCOC(=O)CC(=O)OCC,inactive,inactive,inactive,inactive,inactive,inactive,inactive,inactive,–,–,inactive,inactive
CCOC(=O)c1ccc(O)cc1,inactive,–,inactive,inactive,inactive,inactive,inactive,inactive,–,–,inactive,inactive
CC(C)(C)NC[C@H](O)COc1nsnc1N1CCOCC1,inactive,inactive,inactive,inactive,inactive,inactive,inactive,inactive,–,–,inactive,inactive
CCCCCNCCCCC,inactive,–,inactive,inactive,inactive,inactive,inactive,inactive,–,–,inactive,inactive
COc1c2ccoc2cc2oc(=O)ccc12,inactive,–,inactive,inactive,inactive,inactive,inactive,inactive,–,–,inactive,inactive
CCn1cc(C(=O)O)c(=O)c2cc3c(cc21)OCO3,inactive,–,inactive,inactive,inactive,inactive,inactive,inactive,–,–,inactive,inactive
CN1Cc2c(N)cccc2C(c2ccccc2)C1 (centres undefined),inactive,–,inactive,inactive,inactive,inactive,inactive,inactive,–,–,inactive,inactive
CC1=CC(=O)CC(C)(C)C1,inactive,–,inactive,inactive,inactive,inactive,2.5 µM (active) and inactive,25.3 µM (active) and inactive,–,–,inactive,inactive
C=C(CC(=O)O)C(=O)O,inactive,inactive,inactive,inactive,inactive,inactive,inactive,inactive,–,–,inactive,inactive
Cc1ccncc1,inactive,inactive,inactive,inactive,inactive,inactive,–,inactive,–,–,inactive,inactive
Cc1cccc(C)c1[N+](=O)[O-],inactive,inactive,inactive,inactive,inactive,inactive,–,inactive,–,–,inactive,inactive
CCCCCCCC(=O)O,inactive,inactive,inactive,inactive,inactive,inactive,–,inactive,–,–,inactive,inactive
CC(C=O)Cc1ccc(C(C)(C)C)cc1 (centres undefined),inactive,inactive,inactive,inactive,inactive,inactive,–,inactive,–,–,inactive,inactive
CC(=O)OC[C@H]1O[C@@](COC(C)=O)(O[C@H]2O[C@H](COC(C)=O)[C@@H](OC(C)=O)[C@H](OC(C)=O)[C@H]2OC(C)=O)[C@@H](OC(C)=O)[C@@H]1OC(C)=O,inactive,inactive,inactive,inactive,inactive,inactive,–,inactive,–,–,inactive,inactive
CC(CN1c2ccccc2Sc2ccccc21)N(C)C (centres undefined),49.5 µM (active) and 43.6 µM (active),21.9 µM (active),inactive,inactive,inactive,inactive,–,inactive,–,–,–,inactive
C=CC(C)(C)C,inactive,–,inactive,inactive,inactive,inactive,–,inactive,–,–,inactive,inactive
Cc1ccc(C)c(S(=O)(=O)O)c1,inactive,inactive,inactive,inactive,inactive,inactive,–,inactive,–,–,inactive,inactive
C=C1C[C@]23C[C@@]1(O)CC[C@H]2[C@@]12C=C[C@H](O)[C@@](C)(C(=O)O1)[C@H]2[C@@H]3C(=O)O,inactive,inactive,inactive,inactive,inactive,inactive,–,inactive,–,–,inactive,inactive
COCN(COC)c1nc(N(COC)COC)nc(N(COC)COC)n1,inactive,inactive,inactive,inactive,inactive,inactive,–,inactive,–,–,inactive,inactive
O=C1OC(=O)c2c(Cl)c(Cl)c(Cl)c(Cl)c21,inactive,–,inactive,inactive,inactive,inactive,–,inactive,–,–,inactive,inactive
Nc1nc(N)c2nc(-c3ccccc3)c(N)nc2n1,inactive,inactive,inactive,49 µM (active) and 21.3 µM (active),inactive,inactive,inactive,inactive,–,–,–,19 µM (active)
NC(=O)NC(N)=O,inactive,inactive,inactive,inactive,inactive,inactive,–,inactive,–,–,inactive,inactive
c1cnc2c(c1)ccc1cccnc12,1.97 µM (active) and 2.75 µM (active) and 436 nM (active),5.49 µM (active) and 7.76 µM (active),inactive,inactive,inactive,inactive,1.95 µM (active) and 5.45 µM (active) and 6.11 µM (active),inactive,–,–,–,–
